# Measured values reported in PubChem BioAssay (Tox21).
# Results filed as inconclusive are left out. Entries that show only a call come without a potency. Calls of active or inactive are those of the source. Unless noted, calls come from the whole dose curve.
# Biological target: Estrogen receptor (Homo sapiens) (UniProt P03372)
# Experiment: qHTS assay to identify small molecule antagonists of the estrogen receptor alpha (ER-alpha) signaling pathway (AID 743069; active = well fitted curve in the direction sought with a large enough effect in the signal ratio in the repeat runs, not every such curve was filed as active; the % refers to the signal ratio)
# Settings: HEK293 ER-alpha-UAS-bla, beta-lactamase ratio, antagonist mode; series mostly up to 69.4 µM
# How it was run: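 HEK293 ER-alpha-UAS-bla GripTite cells, held overnight in 2% charcoal-stripped FBS, 5,000 cells/well, preincubated 4 h, then compound plus 17beta-estradiol for 18 h at 37C. Beta-lactamase read by LiveBLAzer B/G FRET substrate, 2 h at room temperature.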
# Sequence of Estrogen receptor (Homo sapiens) (P03372 whole entry, looked up): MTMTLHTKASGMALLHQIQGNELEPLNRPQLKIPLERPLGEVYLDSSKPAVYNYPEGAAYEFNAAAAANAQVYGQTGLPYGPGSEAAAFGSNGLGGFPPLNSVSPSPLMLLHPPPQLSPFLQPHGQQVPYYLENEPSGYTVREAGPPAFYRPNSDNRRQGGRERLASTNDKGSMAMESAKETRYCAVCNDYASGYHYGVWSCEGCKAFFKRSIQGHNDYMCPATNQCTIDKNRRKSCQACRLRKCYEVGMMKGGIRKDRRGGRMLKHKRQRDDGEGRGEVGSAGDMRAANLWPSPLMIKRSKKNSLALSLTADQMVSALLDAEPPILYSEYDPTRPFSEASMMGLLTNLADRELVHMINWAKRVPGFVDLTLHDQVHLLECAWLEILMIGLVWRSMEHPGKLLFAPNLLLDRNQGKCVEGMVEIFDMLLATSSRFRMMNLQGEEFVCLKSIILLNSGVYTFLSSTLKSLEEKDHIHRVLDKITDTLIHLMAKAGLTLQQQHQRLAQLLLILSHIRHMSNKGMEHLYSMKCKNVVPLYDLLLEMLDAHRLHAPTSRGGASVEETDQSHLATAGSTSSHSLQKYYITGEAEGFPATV
Structure (SMILES),Potency,"activity, negative = inhibition"
O=C(NC(=O)c1c(F)cccc1F)Nc1cc(Cl)c(F)c(Cl)c1F,inactive,
O=C(Cl)C(Cl)(Cl)Cl,inactive,
CN(C)CCN(C)C,inactive,
C=C(Cl)CCl,inactive,
CC(Cc1ccccc1)NCCn1cnc2c1c(=O)n(C)c(=O)n2C (configuration not stated),inactive,
O=C(Cl)C(Cl)Cl,inactive,
Brc1c(Br)c(Br)c(Br)c(Br)c1Br,,-6.9% [at 6.71 µM] (inactive)
CCNc1nc(Cl)nc(NC(C)(C)C)n1,inactive,
CC[C@H](O)C(C[C@H](C)N(C)C)(c1ccccc1)c1ccccc1,inactive,
N#CN=C1SCCN1Cc1ccc(Cl)nc1,inactive,
CC(C)(N)Cc1ccc(Cl)cc1,inactive,
CC(C)(O)C(Cl)(Cl)Cl,inactive,
C#CCOC(=O)/C=C(C)/C=C/CC(C)CCCC(C)C (configuration not stated),inactive,
CCOc1cc(OP(=S)(OC)OC)nc(CC)n1,inactive,
CCC(C(N)=O)N1CCCC1=O (configuration not stated),inactive,
CCN[C@H](C)Cc1cccc(C(F)(F)F)c1,inactive,
CCN(CCO)CCn1c(Cc2ccccc2)nc2c1c(=O)n(C)c(=O)n2C,inactive,
O=C(Cl)OCc1ccccc1,inactive,
CCNP(=S)(OC)O/C(C)=C/C(=O)OC(C)C (configuration not stated),inactive,
CN(C)C1CCCCC1,inactive,
CN1C(=O)COc2c(C(=O)NC3CN4CCC3CC4)cc(Cl)cc21 (configuration not stated),inactive,
C[C@H](CN1CCOCC1)C(C(=O)N1CCCC1)(c1ccccc1)c1ccccc1,inactive,
O=C(Cl)/C=C/C(=O)Cl,inactive,

# Tested on: not listed separately
# Experiment: qHTS assay to identify small molecule antagonists of the estrogen receptor alpha (ER-alpha) signaling pathway - cell viability counter screen (AID 743074);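 note: HEK293 cells carrying ER-alpha-UAS-bla reporter stimulated with 17beta-estradiol; nearly all actives have a fitted effect of over 45% in size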
# Settings: ERalpha-bla HEK293 viability, CellTiter-Glo luminescence, 18 h; series mostly up to 69.4 µM
Structure (SMILES),Potency,"activity, negative = cytotoxicity"
O=C(NC(=O)c1c(F)cccc1F)Nc1cc(Cl)c(F)c(Cl)c1F,inactive,
Cc1ccc2cc(C)ccc2c1,inactive,
c1ccc2c(c1)CCNC2,inactive,
O=C(Cl)C(Cl)(Cl)Cl,inactive,
CN(C)CCN(C)C,inactive,
CCC1(c2cccc(O)c2)CCCCN(C)C1 (configuration not stated),inactive,
C=C(Cl)CCl,inactive,
C=CC=O,inactive,
CCCCCCCCBr,inactive,
O=C(Cl)C(Cl)Cl,inactive,
Brc1c(Br)c(Br)c(Br)c(Br)c1Br,,-1.91% [at 6.72 µM] (inactive)
CCNc1nc(Cl)nc(NC(C)(C)C)n1,inactive,
CC[C@H](O)C(C[C@H](C)N(C)C)(c1ccccc1)c1ccccc1,inactive,
CC(C)(N)Cc1ccc(Cl)cc1,inactive,
C=CCN1CC[C@]23CCCC[C@H]2[C@H]1Cc1ccc(O)cc13,inactive,
COc1ccc2c(C(=O)c3ccc(Cl)cc3)c(C)n(CC(=O)O)c2c1,inactive,
CCC(=O)OC1(c2ccccc2)CCN(C)CC1,inactive,

Structure (SMILES),Potency,"activity, negative = cytotoxicity"
C=C1CC[C@@]2(O)[C@H]3Cc4ccc(O)c5c4[C@@]2(CCN3CC2CC2)[C@H]1O5,inactive,
C=C(Cl)CSC(=S)N(CC)CC,inactive,
C#CCOC(=O)/C=C(C)/C=C/CC(C)CCCC(C)C (configuration not stated),inactive,
CCOc1cc(OP(=S)(OC)OC)nc(CC)n1,inactive,
CCC1(c2ccccc2)C(=O)N(COC)C(=O)N(COC)C1=O,inactive,
CCC(C(N)=O)N1CCCC1=O (configuration not stated),inactive,
N#CC(Br)(Br)C(N)=O,inactive,
NNCc1ccccc1,inactive,
C[N+]1(C)CCCCC1,inactive,
CCc1cc(OC)c(C[C@H](C)N)cc1OC,inactive,
CCN[C@H](C)Cc1cccc(C(F)(F)F)c1,inactive,
CCN(CCO)CCn1c(Cc2ccccc2)nc2c1c(=O)n(C)c(=O)n2C,inactive,
O=C(Cl)OCc1ccccc1,inactive,
CCNP(=S)(OC)O/C(C)=C/C(=O)OC(C)C (configuration not stated),inactive,
CN(C)C1CCCCC1,inactive,
CON(C)C(=O)Nc1ccc(Br)c(Cl)c1,inactive,
CN1C(=O)COc2c(C(=O)NC3CN4CCC3CC4)cc(Cl)cc21 (configuration not stated),inactive,
